{
  "source": "PubChem BioAssay (NCATS)",
  "note": "Results filed as inconclusive are left out. Where a call stands in place of a potency, no number is given. Calls of active or inactive are those of the source. Calls follow the shape of the dose curve; as a rule, active = well fitted curve in the direction sought with a large enough effect; inconclusive = small, poorly fitted or top-dose-only effect, or another doubt; inactive = no such curve, though single readings can be large; an effect the other way counts as inactive or inconclusive.",
  "data": [
    {"test_system": "Zika virus NS2B-NS3 protease", "assay": "Primary screen GU AMC qHTS for Zika virus inhibitors (AID 1347154); also: nearly all actives have a fitted effect of over 70% in size; also: potency is read from the fitted curve at half-maximal effect", "details": "Zika NS2B-NS3 unlinked protease, AMC fluorogenic substrate; series mostly up to 54.1 µM", "how_it_was_run": "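Unlinked Zika NS2B hydrophilic domain–NS3 protease complex at 25 nM in 10 mM Tris-HCl pH 8.0, 0.01% Tween 20, with an AMC peptide substrate. Fluorescence change (340/450 nm) over 15 min at room temperature, normalized to controls, fitted to 4-parameter Hill.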", "values": [
      {"smiles": "C[C@@H]1CN(CC(=O)Nc2ccc3c(c2)Cc2cccc(-c4cc(=O)cc(N5CCOCC5)o4)c2S3)C[C@H](C)O1", "Potency": "inactive"},
      {"smiles": "O=C(NCCCNc1nc(Nc2cccc(NC(=O)N3CCCC3)c2)ncc1I)c1cccs1", "Potency": "inactive"},
      {"smiles": "CN1CCN(c2ccc3nc(-c4c(N)c5c(F)cccc5[nH]c4=O)[nH]c3c2)CC1", "Potency": "inactive"},
      {"smiles": "C[C@H]1C[C@@H]2[C@@H]([C@@H](O)C[C@@]3(C)[C@H]2CC[C@]3(O)C(=O)CO)[C@@]2(C)C=CC(=O)C=C12", "Potency": "inactive"},
      {"smiles": "CNC(=O)c1cc(Oc2ccc(NC(=O)Nc3cc(C(C)(C)C)nn3-c3ccc4ncccc4c3)c(F)c2)ccn1", "Potency": "inactive"},
      {"smiles": "O=C(c1ccc(Nc2nccc(-c3cc4ccccc4s3)n2)cc1)N1CCC(N2CCCC2)CC1", "Potency": "inactive"},
      {"smiles": "C1=CCOCc2cc(ccc2OCCN2CCCC2)Nc2nccc(n2)-c2cccc(c2)OCC1", "Potency": "inactive"},
      {"smiles": "c1ccc2c(CCNc3ccc(Nc4ccncc4)cc3)c[nH]c2c1", "Potency": "inactive"},
      {"smiles": "C1Cc2[nH]nc(-c3nn[nH]n3)c2C1", "Potency": "inactive"},
      {"smiles": "CCc1cc2c(cc1N1CCC(N3CCOCC3)CC1)C(C)(C)c1[nH]c3cc(C#N)ccc3c1C2=O", "Potency": "inactive"},
      {"smiles": "O=C(Nc1nc2cccc(-c3ccc(CN4CCS(=O)(=O)CC4)cc3)n2n1)C1CC1", "Potency": "inactive"},
      {"smiles": "COc1cc2ncn(-c3cc(OCc4ccccc4C(F)(F)F)c(C(N)=O)s3)c2cc1OC", "Potency": "inactive"},
      {"smiles": "COc1ccc(C(=O)CC2(O)C(=O)Nc3c(Cl)ccc(Cl)c32)cc1", "note": "(configuration not stated)", "Potency": "inactive"},
      {"smiles": "COCCOc1ccc2c(c1)ncn2-c1ccc2cccc(N3CCC(N)CC3)c2n1", "Potency": "inactive"},
      {"smiles": "Cc1cc(Nc2cc(N3CCN(C)CC3)nc(C=Cc3ccccc3)n2)n[nH]1", "Potency": "inactive"},
      {"smiles": "CC1COC2(CCN(c3nc(=O)c4cc(C(F)(F)F)cc([N+](=O)[O-])c4s3)CC2)O1", "note": "(configuration not stated)", "Potency": "inactive"},
      {"smiles": "O=C(CCCCCCNC(=O)c1cnc(N(c2ccccc2)c2ccccc2)nc1)NO", "Potency": "inactive"},
      {"smiles": "CC(=O)OCCN1C(=O)c2c(C)nc3ccc(S(=O)(=O)N4CCOCC4)cc3c2C1=O", "Potency": "inactive"},
      {"smiles": "Cn1c(CNc2ccc(C(=N)N)cc2)nc2cc(C(=O)N(CCC(=O)O)c3ccccn3)ccc21", "Potency": "inactive"},
      {"smiles": "CN(C)CC=CC(=O)Nc1cc2c(Nc3ccc(F)c(Cl)c3)ncnc2cc1O[C@H]1CCOC1", "Potency": "inactive"},
      {"smiles": "CN(C1CCc2c(c3ccccc3n2CC(=O)O)C1)S(=O)(=O)c1ccc(F)cc1", "note": "(configuration not stated)", "Potency": "inactive"},
      {"smiles": "COc1cc2ncnc(Nc3ccc(F)c(Cl)c3)c2cc1NC(=O)C=CCN1CCCCC1", "Potency": "inactive"},
      {"smiles": "CNC(=O)c1ccc(-c2cnc3ncc(Cc4ccc5ncccc5c4)n3n2)cc1F", "Potency": "inactive"},
      {"smiles": "Cc1ccc(CN2CCNCC2)cc1NC(=O)CNc1ccc(F)c(F)c1", "Potency": "inactive"},
      {"smiles": "Cc1cn2cc(C(=O)N(C)CCO)cc(N[C@@H]3CCOc4cccc(C)c43)c2n1", "Potency": "inactive"},
      {"smiles": "COc1c(N2C[C@@H]3CCCN[C@H]3C2)c(F)cc2c(=O)c(C(=O)O)cn(C3CC3)c12", "Potency": "30.4 µM (active)"},
      {"smiles": "COc1cc(-c2nn(C3CCC(N4CCN(C(C)=O)CC4)CC3)c3ncnc(N)c23)ccc1NC(=O)c1cc2ccccc2n1C", "note": "(configuration not stated)", "Potency": "inactive"},
      {"smiles": "Cn1cncc1[C@@](N)(c1ccc(Cl)cc1)c1ccc2c(c1)c(-c1cccc(Cl)c1)cc(=O)n2C", "Potency": "inactive"},
      {"smiles": "Nc1nc(Nc2ccc(S(N)(=O)=O)cc2)nn1C(=O)c1c(F)cccc1F", "Potency": "inactive"},
      {"smiles": "CNc1nccc(-c2cccnc2Oc2cc(C(=O)Nc3cccc(C(F)(F)F)c3)ccc2C)n1", "Potency": "inactive"},
      {"smiles": "CN1c2cc(O)c(N=NC(N)=O)cc2CC1S(=O)(=O)O", "note": "(configuration not stated)", "Potency": "inactive"},
      {"smiles": "c1nc2nc(Nc3ccc(N4CCOCC4)cc3)nc(NC3CCCCC3)c2[nH]1", "Potency": "inactive"},
      {"smiles": "Cn1cc(-c2[nH]c3cc(NC(=O)[C@H](N)C4CCCCC4)cc4c3c2C=NNC4=O)cn1", "Potency": "inactive"},
      {"smiles": "CS(=O)(=O)c1ccc(-c2cnc(N)c(C(=O)Nc3ccccc3)n2)cc1", "Potency": "inactive"},
      {"smiles": "Cc1cccc(C=NNc2cc(N3CCOCC3)nc(OCCc3ccccn3)n2)c1", "Potency": "inactive"},
      {"smiles": "Nc1ccc(C(=O)c2cc3c(ccc4ccccc43)[nH]2)cc1", "Potency": "inactive"},
      {"smiles": "C=CC(=O)Nc1cc2c(Nc3ccc(F)c(Cl)c3)ncnc2cc1OCCCN1CCOCC1", "Potency": "inactive"},
      {"smiles": "Nc1nc(-c2nn(Cc3ccccc3F)c3ncccc23)nc(N)c1N1CCOCC1", "Potency": "inactive"},
      {"smiles": "CCOc1ccccc1OCCNC(C)Cc1ccc(OC)c(S(N)(=O)=O)c1", "note": "(configuration not stated)", "Potency": "inactive"}
    ]},
    {"test_system": "Zika virus NS2B-NS3 protease (unlinked complex)", "assay": "Primary screen GU Rhodamine qHTS for Zika virus inhibitors: Unlinked NS2B-NS3 protease assay (AID 1347159); also: nearly all actives have a fitted effect of over 60% in size", "details": "Recombinant ZIKV NS2B-NS3 protease, Rhodamine110 substrate fluorescence; series mostly up to 107 µM", "how_it_was_run": "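Unlinked NS2B/NS3, 25 nM; Rhod110 peptide, 1.5 microM; compounds, up to 114 microM. Reaction run 15 min at RT in 10 mM Tris-HCl pH 8.0, 0.01% Tween 20; kinetic fluorescence change fitted with a 4-parameter Hill model.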", "values": [
      {"smiles": "CNC(=O)c1cc(Oc2ccc(NC(=O)Nc3cc(C(C)(C)C)nn3-c3ccc4ncccc4c3)c(F)c2)ccn1", "Potency": "inactive"},
      {"smiles": "O=C(c1ccc(Nc2nccc(-c3cc4ccccc4s3)n2)cc1)N1CCC(N2CCCC2)CC1", "Potency": "inactive"},
      {"smiles": "c1ccc2c(CCNc3ccc(Nc4ccncc4)cc3)c[nH]c2c1", "Potency": "inactive"},
      {"smiles": "C1Cc2[nH]nc(-c3nn[nH]n3)c2C1", "Potency": "inactive"},
      {"smiles": "CCc1cc2c(cc1N1CCC(N3CCOCC3)CC1)C(C)(C)c1[nH]c3cc(C#N)ccc3c1C2=O", "Potency": "inactive"},
      {"smiles": "O=C(Nc1nc2cccc(-c3ccc(CN4CCS(=O)(=O)CC4)cc3)n2n1)C1CC1", "Potency": "inactive"},
      {"smiles": "COc1ccc(C(=O)CC2(O)C(=O)Nc3c(Cl)ccc(Cl)c32)cc1", "note": "(configuration not stated)", "Potency": "inactive"},
      {"smiles": "COCCOc1ccc2c(c1)ncn2-c1ccc2cccc(N3CCC(N)CC3)c2n1", "Potency": "inactive"},
      {"smiles": "CC1COC2(CCN(c3nc(=O)c4cc(C(F)(F)F)cc([N+](=O)[O-])c4s3)CC2)O1", "note": "(configuration not stated)", "Potency": "inactive"},
      {"smiles": "Cn1c(CNc2ccc(C(=N)N)cc2)nc2cc(C(=O)N(CCC(=O)O)c3ccccn3)ccc21", "Potency": "inactive"},
      {"smiles": "Cc1ccc(CN2CCNCC2)cc1NC(=O)CNc1ccc(F)c(F)c1", "Potency": "inactive"},
      {"smiles": "Cc1cn2cc(C(=O)N(C)CCO)cc(N[C@@H]3CCOc4cccc(C)c43)c2n1", "Potency": "inactive"},
      {"smiles": "COc1cc(-c2nn(C3CCC(N4CCN(C(C)=O)CC4)CC3)c3ncnc(N)c23)ccc1NC(=O)c1cc2ccccc2n1C", "note": "(configuration not stated)", "Potency": "inactive"},
      {"smiles": "Nc1nc(Nc2ccc(S(N)(=O)=O)cc2)nn1C(=O)c1c(F)cccc1F", "Potency": "inactive"},
      {"smiles": "CNc1nccc(-c2cccnc2Oc2cc(C(=O)Nc3cccc(C(F)(F)F)c3)ccc2C)n1", "Potency": "inactive"},
      {"smiles": "c1nc2nc(Nc3ccc(N4CCOCC4)cc3)nc(NC3CCCCC3)c2[nH]1", "Potency": "inactive"},
      {"smiles": "Cn1cc(-c2[nH]c3cc(NC(=O)[C@H](N)C4CCCCC4)cc4c3c2C=NNC4=O)cn1", "Potency": "inactive"},
      {"smiles": "CS(=O)(=O)c1ccc(-c2cnc(N)c(C(=O)Nc3ccccc3)n2)cc1", "Potency": "inactive"}
    ]}
  ]
}
